{"source": "PubChem BioAssay", "key": {"[1]": {"test": "Wnt pathway potentiators raising nuclear beta-catenin – imaging, WNT3A-conditioned medium, mouse C2C12, NPC library, primary screen (AID 1117326; in the data active means nuclear beta-catenin stimulation mostly above about 4.2%, no sharp cut-off; inactive means mostly below about 10%)", "conditions": "stronger effect = higher value"}, "[2]": {"test": "stimulators of insulin release from INS-1E, primary screen, cell-based, 5 mM glucose, NPC library (AID 1117329;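 active means compound raises insulin release from rat beta cells at 5 mM glucose, no numeric limit stated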)", "conditions": "rat INS-1E insulin secretion, at 10 µM, stronger effect = higher value"}, "[3]": {"test": "growth inhibition of GSK3B-pretreated HCT116 cells – cell-based, CellTiter-Glo, 0.2 to 20 µM (AID 1117336;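 active means compounds lowering colon cancer cell viability after pretreatment blocking the GSK3B kinase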)", "conditions": "HCT116 viability after GSK3B inhibitor, at 20 µM, stronger effect = higher value"}, "[4]": {"test": "inhibition of endothelial tube formation, primary screen, imaging, VEGF stimulated, CD31 staining, tube area, NPC library (AID 1117340;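 active means compound that reduces growth-factor-driven endothelial tube area in a mixed cell culture, no cutoff stated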)", "conditions": "VEGF-stimulated ADSC/ECFC co-culture, at 10 µM, stronger effect = higher value"}, "[5]": {"test": "GLP1 release stimulators, primary, NCI-H716, NPC library (AID 1117341;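 active means compound raises GLP1 secretion from the human gut endocrine cells, with no numeric limit stated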)", "conditions": "NCI-H716 cells, at 10 µM, stronger effect = higher value"}, "[6]": {"test": "HCT116 colon cancer cell growth inhibition, primary screen, CellTiter-Glo luminescence, NPC library (AID 1117342;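 active means compounds that lower survival of HCT116 colon cancer cells in the luminescence readout, no numeric limit stated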)", "conditions": "at 20 µM (top of the series)"}, "[7]": {"test": "reduced SW480 viability measured with CellTiter-Glo, NPC library, primary (AID 1117343;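 active means compounds that lower viability of the colon cancer cells in the luminescence readout, with no numeric limit stated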)", "conditions": "CellTiter-Glo luminescence; at 20 µM (top of the series) unless noted"}, "[8]": {"test": "NPC library primary testing for decreased DLD-1 cell viability via CellTiter-Glo (AID 1117346;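 active means compounds that lower survival of DLD-1 colon cancer cells in the luminescence readout, no cutoff given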)", "conditions": "DLD-1 viability, CellTiter-Glo luminescence; at 20 µM (top of the series)"}, "[9]": {"test": "viability loss in pontine glioma line – cell-based, SU-DIPG-XXV, MIPE5.0, CellTiter-Glo, qHTS, dose response (AID 1347065; cut-off not given, nearly all actives have AC50 up to about 26 µM;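 further: cells exposed to compound for 48 hours before ATP readout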)", "conditions": "CellTiter-Glo ATP luminescence"}, "[10]": {"test": "JHH-DIPG-1 glioma cell viability, MIPE5.0 library, CellTiter-Glo luminescence, qHTS (AID 1347067; cut-off not given, nearly all actives have AC50 up to about 26 µM;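 further: cells exposed to compound for 48 hours before readout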)", "conditions": "JHH-DIPG-1 glioma viability, CellTiter-Glo ATP luminescence"}, "[11]": {"test": "viability loss with induced miR-34 in A549 – imaging, A549 dox-inducible miR-34, nuclei and caspase counts, primary screen (AID 1347080;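 active means compounds whose cell count with miR-34 switched on is under 0.7 times the count with it off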)", "conditions": "A549 miR-34 inducible, Hoechst nuclei count, 48 h"}, "[12]": {"test": "MELAS cybrid and Rieske KO viability enhancers – cell-based, MELAS cybrids, Rieske KO mouse fibroblasts, CellTiter-Glo, primary screen (AID 1508586;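 active means mean z-score across replicates of 1.96 or higher in either the MELAS or the Rieske mutant cell line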;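 further: z relative to plate mean and SD of compound and empty wells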)", "conditions": "low glucose"}, "[13]": {"test": "viability loss in pontine glioma line – cell-based, JHH-DIPG-1, MIPE4.0, CellTiter-Glo, qHTS, dose response (AID 1347062; cut-off not given, nearly all actives have AC50 up to about 27 µM;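 further: cells exposed to compound for two days before readout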)", "conditions": "JHH-DIPG-1 viability, CellTiter-Glo ATP luminescence"}, "[14]": {"test": "viability loss in pontine glioma line – cell-based, SU-DIPG-IV, MIPE4.0, CellTiter-Glo, qHTS, dose response (AID 1347063; cut-off not given, nearly all actives have AC50 up to about 30 µM;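 further: compound exposure lasted 48 hours before the viability readout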)", "conditions": "CellTiter-Glo ATP luminescence"}, "[15]": {"test": "growth inhibition of DIPG cells – cell-based, MIPE4.0 library, CellTiter-Glo luminescence, qHTS (AID 1347066; cut-off not given, nearly all actives have AC50 up to about 30 µM;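 further: cells exposed to compound for 48 hours before readout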)", "conditions": "SU-DIPG-VI viability, CellTiter-Glo ATP luminescence"}, "[16]": {"test": "growth inhibition of DIPG cells – cell-based, MIPE5.0 library, qHTS (AID 1347068; cut-off not given, nearly all actives have IC50 up to about 30 µM;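 further: cells exposed to compound for 48 hours before viability readout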)", "conditions": "SU-DIPG-XXV viability"}, "[17]": {"test": "drug combination growth inhibition, ovarian cancer – cell-based, oncology-focused library, rucaparib conditional, profiling panel (AID 1508598)", "conditions": "patient-derived ovarian cancer cells, CellTiter-Glo viability, 144 h, stronger effect = lower value"}}, "note": "Inconclusive results are not listed. Active and inactive are the calls of the source.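 How the source made its calls, unless noted: active means normalized viability below 100% at a tested concentration; inactive means the rest.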", "data": [{"smiles": "Cc1cc2c(cc1CC(=O)c1sccc1S(=O)(=O)Nc1onc(C)c1Cl)OCO2", "values": [{"measurement": "nuclear beta-catenin stimulation", "setting": "[1]; at 10 µM", "value": "1.6% (inactive)"}, {"measurement": "nuclear beta-catenin stimulation", "setting": "[1]; stimulation, at 2 µM", "value": 3, "unit": "%"}, {"measurement": "insulin secretion stimulation", "setting": "[2]", "value": "-0.3% (inactive)"}, {"measurement": "viability decrease", "setting": "[3]", "value": "2.7% (inactive)"}, {"measurement": "tube area decrease", "setting": "[4]", "value": "-20.9% (inactive)"}, {"measurement": "GLP1 secretion stimulation", "setting": "[5]", "value": "2.9% (inactive)"}, {"measurement": "inhibition of viability", "setting": "[6]", "value": "20.9% (inactive)"}, {"measurement": "viability decrease (inhibition)", "setting": "[7]", "value": "6.8% (inactive)"}, {"measurement": "viability decrease (inhibition)", "setting": "[8]", "value": "-17.2% (inactive)"}, {"measurement": "outcome", "setting": "[9]", "value": "inactive"}, {"measurement": "AC50", "setting": "[10]", "value": "26300 nM (active)"}, {"measurement": "fold change", "setting": "[11]; stronger effect = lower value, cell number ratio, induced over uninduced", "value": "0.871 (inactive)"}, {"measurement": "fold change", "setting": "[11]; measured here: relative caspase fold change +Dox/-Dox", "value": 0.772}, {"measurement": "cell count", "setting": "[11]; measured here: total cells with miR-34 induction, stronger effect = lower value", "value": 7800}, {"measurement": "cell count", "setting": "[11]; measured here: total cells without miR-34 induction", "value": 8950}, {"measurement": "z-score", "setting": "[12]; MELAS cybrid survival, CellTiter-Glo 48 h, stronger effect = higher value", "value": "-0.207 (inactive)"}, {"measurement": "z-score", "setting": "[12]; Rieske KO mouse fibroblast survival, CellTiter-Glo 72 h", "value": -0.0127}]}, {"smiles": "CC(C)C[C@H](NC(=O)[C@H](CCc1ccccc1)NC(=O)CN1CCOCC1)C(=O)N[C@@H](Cc1ccccc1)C(=O)N[C@@H](CC(C)C)C(=O)[C@@]1(C)CO1", "values": [{"measurement": "nuclear beta-catenin stimulation", "setting": "[1]; at 10 µM", "value": "106% (active)"}, {"measurement": "nuclear beta-catenin stimulation", "setting": "[1]; stimulation, at 2 µM", "value": 129, "unit": "%"}, {"measurement": "insulin secretion stimulation", "setting": "[2]", "value": "6.05% (inactive)"}, {"measurement": "viability decrease", "setting": "[3]", "value": "117% (active)"}, {"measurement": "tube area decrease", "setting": "[4]", "value": "110% (active)"}, {"measurement": "GLP1 secretion stimulation", "setting": "[5]", "value": "5.2% (inactive)"}, {"measurement": "inhibition of viability", "setting": "[6]", "value": "124% (active)"}, {"measurement": "viability decrease (inhibition)", "setting": "[7]", "value": "150% (active)"}, {"measurement": "viability decrease (inhibition)", "setting": "[8]", "value": "101% (active)"}, {"measurement": "AC50", "setting": "[13]", "value": "18.7 nM (active)"}, {"measurement": "AC50", "setting": "[14]", "value": "23.5 nM (active)"}, {"measurement": "AC50", "setting": "[9]", "value": "5.25 nM (active)"}, {"measurement": "AC50", "setting": "[15]", "value": "93.5 nM (active)"}, {"measurement": "AC50", "setting": "[10]", "value": "10.5 nM (active)"}, {"measurement": "IC50", "setting": "[16]", "value": "93.4 nM (active)"}]}, {"smiles": "CNC(=O)c1ccccc1Sc1ccc2c(/C=C/c3ccccn3)n[nH]c2c1", "values": [{"measurement": "nuclear beta-catenin stimulation", "setting": "[1]; at 10 µM", "value": "4.6% (inactive)"}, {"measurement": "nuclear beta-catenin stimulation", "setting": "[1]; stimulation, at 2 µM", "value": 7.2, "unit": "%"}, {"measurement": "insulin secretion stimulation", "setting": "[2]", "value": "4.65% (inactive)"}, {"measurement": "viability decrease", "setting": "[3]", "value": "21% (inactive)"}, {"measurement": "tube area decrease", "setting": "[4]", "value": "106% (active)"}, {"measurement": "GLP1 secretion stimulation", "setting": "[5]", "value": "1% (inactive)"}, {"measurement": "inhibition of viability", "setting": "[6]", "value": "45.5% (inactive)"}, {"measurement": "viability decrease (inhibition)", "setting": "[7]", "value": "59.2% (active)"}, {"measurement": "viability decrease (inhibition)", "setting": "[8]", "value": "56.9% (active)"}, {"measurement": "AC50", "setting": "[9]", "value": "1180 nM (active)"}, {"measurement": "AC50", "setting": "[10]", "value": "5250 nM (active)"}, {"measurement": "IC50", "setting": "[16]", "value": "3720 nM (active)"}, {"measurement": "viability", "setting": "[17]; at 0.000305 µM, OCI-C5x cells, with rucaparib 10 µM, 100% = cells with rucaparib alone", "value": "107% (inactive)"}, {"measurement": "viability", "setting": "[17]; at 0.000305 µM, OCI-C5x cells, without rucaparib", "value": "114% (inactive)"}, {"measurement": "viability", "setting": "[17]; at 0.000305 µM, OCI-P5x cells, with rucaparib 20 µM, 100% = cells with rucaparib alone", "value": "106% (inactive)"}, {"measurement": "viability", "setting": "[17]; at 0.000305 µM, OCI-P5x cells, without rucaparib", "value": "95.9% (active)"}, {"measurement": "viability", "setting": "[17]; at 0.00122 µM, OCI-C5x cells, with rucaparib 10 µM, 100% = cells with rucaparib alone", "value": "116% (inactive)"}, {"measurement": "viability", "setting": "[17]; at 0.00122 µM, OCI-C5x cells, without rucaparib", "value": "110% (inactive)"}, {"measurement": "viability", "setting": "[17]; at 0.00122 µM, OCI-P5x cells, with rucaparib 20 µM, 100% = cells with rucaparib alone", "value": "112% (inactive)"}, {"measurement": "viability", "setting": "[17]; at 0.00122 µM, OCI-P5x cells, without rucaparib", "value": "93.6% (active)"}, {"measurement": "viability", "setting": "[17]; at 0.00488 µM, OCI-C5x cells, with rucaparib 10 µM, 100% = cells with rucaparib alone", "value": "109% (inactive)"}, {"measurement": "viability", "setting": "[17]; at 0.00488 µM, OCI-C5x cells, without rucaparib", "value": "110% (inactive)"}, {"measurement": "viability", "setting": "[17]; at 0.00488 µM, OCI-P5x cells, with rucaparib 20 µM, 100% = cells with rucaparib alone", "value": "106% (inactive)"}, {"measurement": "viability", "setting": "[17]; at 0.00488 µM, OCI-P5x cells, without rucaparib", "value": "98% (active)"}, {"measurement": "viability", "setting": "[17]; at 0.0195 µM, OCI-C5x cells, with rucaparib 10 µM, 100% = cells with rucaparib alone", "value": "114% (inactive)"}, {"measurement": "viability", "setting": "[17]; at 0.0195 µM, OCI-C5x cells, without rucaparib", "value": "103% (inactive)"}, {"measurement": "viability", "setting": "[17]; at 0.0195 µM, OCI-P5x cells, with rucaparib 20 µM, 100% = cells with rucaparib alone", "value": "108% (inactive)"}, {"measurement": "viability", "setting": "[17]; at 0.0195 µM, OCI-P5x cells, without rucaparib", "value": "94.2% (active)"}, {"measurement": "viability", "setting": "[17]; at 0.0781 µM, OCI-C5x cells, with rucaparib 10 µM, 100% = cells with rucaparib alone", "value": "118% (inactive)"}, {"measurement": "viability", "setting": "[17]; at 0.0781 µM, OCI-C5x cells, without rucaparib", "value": "98.3% (active)"}, {"measurement": "viability", "setting": "[17]; at 0.0781 µM, OCI-P5x cells, with rucaparib 20 µM, 100% = cells with rucaparib alone", "value": "126% (inactive)"}, {"measurement": "viability", "setting": "[17]; at 0.0781 µM, OCI-P5x cells, without rucaparib", "value": "96.6% (active)"}, {"measurement": "viability", "setting": "[17]; at 0.313 µM, OCI-C5x cells, with rucaparib 10 µM, 100% = cells with rucaparib alone", "value": "110% (inactive)"}, {"measurement": "viability", "setting": "[17]; at 0.313 µM, OCI-C5x cells, without rucaparib", "value": "97.7% (active)"}, {"measurement": "viability", "setting": "[17]; at 0.313 µM, OCI-P5x cells, with rucaparib 20 µM, 100% = cells with rucaparib alone", "value": "101% (inactive)"}, {"measurement": "viability", "setting": "[17]; at 0.313 µM, OCI-P5x cells, without rucaparib", "value": "87.8% (active)"}, {"measurement": "viability", "setting": "[17]; at 1.25 µM, OCI-C5x cells, with rucaparib 10 µM, 100% = cells with rucaparib alone", "value": "112% (inactive)"}, {"measurement": "viability", "setting": "[17]; at 1.25 µM, OCI-C5x cells, without rucaparib", "value": "105% (inactive)"}, {"measurement": "viability", "setting": "[17]; at 1.25 µM, OCI-P5x cells, with rucaparib 20 µM, 100% = cells with rucaparib alone", "value": "95.4% (active)"}, {"measurement": "viability", "setting": "[17]; at 1.25 µM, OCI-P5x cells, without rucaparib", "value": "85.8% (active)"}, {"measurement": "viability", "setting": "[17]; at 5 µM, OCI-C5x cells, with rucaparib 10 µM, 100% = cells with rucaparib alone", "value": "110% (inactive)"}, {"measurement": "viability", "setting": "[17]; at 5 µM, OCI-C5x cells, without rucaparib", "value": "93.2% (active)"}, {"measurement": "viability", "setting": "[17]; at 5 µM, OCI-P5x cells, with rucaparib 20 µM, 100% = cells with rucaparib alone", "value": "107% (inactive)"}, {"measurement": "viability", "setting": "[17]; at 5 µM, OCI-P5x cells, without rucaparib", "value": "83% (active)"}]}]}
